# Hits are enriched below; roughly 19% of the tested compounds scored in any of these assays.
# HT1080-NT tox: kills 2HG-producing HT-1080-NT fibrosarcoma cells; HT-1080-NT fibrosarcoma viability, CellTiter-Glo ATP luminescence, 48 h; Potency, µM (titrated, usually from 46.1 µM), actives largely listed as cytotoxic; 1.6% of 360,000 active; AID 686970;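 also: NT is the 2HG producing partner of a matched IDH1 knockdown line; nearly all actives have a fitted effect of over 55% in size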
#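 Viability by CellTiter-Glo luminescence after 48 h compound exposure at 37C of HT-1080-NT cells (750/well, RPMI, 5% FBS). % activity scaled between DMSO wells and medium-only wells, then curve-fitted and categorized by curve class.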
# TDP1 cell CPT: growth inhibition of DT40 Tdp1-/-;hTDP1 cells with camptothecin (screen for TDP1 inhibitors); chicken DT40 Tdp1-/-;hTDP1 cells + 20 nM CPT, ATP luminescence, 48 h; Potency, µM (top dose mostly 46.2 µM), hits mostly inhibitors; 12% of 420,000 active; AID 686979; also: nearly all actives have a fitted effect of over 55% in size
#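 Chicken DT40 Tdp1-/- cells complemented with human TDP1, 400 cells/well, exposed to compounds plus 20 nM camptothecin for at least 48 h at 37 C; viability read as ATP content by CellTiter-Glo luminescence.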
# IL1B secr inh: blocks inflammasome-driven IL-1 beta release; THP-1 LPS/ATP IL-1B secretion, AlphaLISA, 16 h; hits give low values; activity change, % at 57.5 µM; 4.7% of 360,000 active; AID 743279; in the data active = activity change below about -50%; inconclusive = mostly about -30% to -49%
#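 THP-1 cells pretreated 1 hr with compounds (up to 57.5 uM final), then stimulated with LPS (250 ng/mL final) plus ATP (1.25 mM final); secreted IL-1B measured by AlphaLISA after 16 hr, decreased signal indicating inhibition.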
# ELG1 DNA repair: blocks ELG1-dependent DNA repair in HEK293T cells. HEK293T ELG1-luciferase reporter, luminescence, 16 h; DNA damage induced by 5-fluorouridine. Potency, µM (titrated, usually from 46.1 µM), usual class: inhibitors. 2.3% of 330,000 active; also: nearly all actives have a fitted effect of over 55% in size
#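 Reporter activity after DNA damage by 5-fluorouridine is monitored. Compound-treated cells incubate 16 hr at 37 °C, then ONE-Glo is added for 30 min before luminescence reading.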
# HT1080 IDH1KD tx: HT-1080 IDH1 knockdown cell toxicity (counter line); HT-1080 IDH1 knockdown viability, ATP luminescence, 48 h; 2% of 360,000 active; Potency, µM (highest dose often 46.1 µM), hits mostly cytotoxic
#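 HT-1080-IDH1KD cells (IDH1 knocked down), 750/well in RPMI with 5% FBS, treated with compound 48 h at 37 degrees C. Viability by CellTiter-Glo luminescence, normalised to DMSO and no-cell wells; concentration-response curves classed.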
# DT40 TDP1 no CPT: qHTS for Inhibitors of human tyrosyl-DNA phosphodiesterase 1 (TDP1): qHTS in cells in absence of CPT | Potency, µM (highest dose often 46.2 µM), hits mostly inhibitors | AID 686978, 2013 | 15% of 420,000 active | DT40 Tdp1-/- hTDP1 cells, no CPT, ATP luminescence, 48 h; also: nearly all actives have a fitted effect of over 55% in size
#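 Cells were dispensed at 400 per well, compounds added by pin tool, plates incubated ≥48 hr at 37 °C, then CellTiter-Glo added for 30 min at room temperature before luminescence reading. Line: DT40 Tdp1-/- complemented with hTDP1; camptothecin omitted.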
# Numbers stand for hits; i = inactive; ? = inconclusive; nt = not tested or not shown; ! = not confirmed by another sample; [ ] = remark or other dose. Unless noted, calls follow the shape of the dose curve; as a rule, active = well fitted curve in the direction sought with a large enough effect; inconclusive = small, poorly fitted or top-dose-only effect, or another doubt; inactive = no such curve, though single readings can be large; an effect the other way counts as inactive or inconclusive.
SMILES,HT1080-NT tox,TDP1 cell CPT,IL1B secr inh,ELG1 DNA repair,HT1080 IDH1KD tx,DT40 TDP1 no CPT
Cc1ccc2c(c1)-c1c(c(C(=O)N3CCN(c4cc(C)ccc4C)CC3)nn1C)CS2,nt,?,nt,nt,nt,14.6µM
COc1ccc2[nH]c(=O)c(CN(Cc3cccs3)S(=O)(=O)c3c(C)ccc4nsnc34)cc2c1,i,4.1µM,?,?,?,18µM
Cc1ccc(C(=O)Nc2ccc(C)c(S(=O)(=O)Nc3ccccc3Cl)c2)s1,i,?,-62.0,20.6µM,?,?
CCCCCCCCN1C(=O)[C@H](CC(=O)NCC23CC4CC(CC(C4)C2)C3)C[C@@]2(C(=O)OCC)CCC=C12,?,i,i,nt,?,16µM
Cc1cn(-c2cc(C(=O)Nc3ccc(C)c(NC(=O)C(=O)c4c[nH]c5ccccc45)c3)cc(C(F)(F)F)c2)cn1,?,8.2µM,i,?,?,7.3µM
CCOc1ccc(NC(=S)N2CCc3cc(OC)c(OC)cc3C2COc2ccc3c(C)cc(=O)oc3c2)cc1 (stereo not drawn),i,i,i,?,i,i
COC(=O)C(NC(=O)CCc1c(C)nc2cc(-c3cccc(F)c3)nn2c1C)C(C)C (stereo not drawn),nt,?,nt,nt,nt,18µM
COc1ccc(Cc2c(-c3ccco3)nc3c(C)cc(Br)cn23)c(C)c1,?,2.91µM,i,nt,6.51µM,2.31µM
CC(=O)c1cccc(NC(=O)C(C)OC(=O)c2ccc(S(C)(=O)=O)c([N+](=O)[O-])c2)c1 (stereo not drawn),nt,2.24µM,nt,nt,nt,3.16µM
COc1ccc(C2=C(C)C(=O)N(Cc3ccc(C(=O)NCc4ccc(C)cc4)cc3)S2(=O)=O)cc1,nt,i,nt,nt,nt,i
COC(=O)c1c(NC(=O)CCl)sc(C(=O)N2CCOCC2)c1C,7.3µM,?,-98,?,18µM,5.2µM
Cc1ccc(-n2nc(CO)c(C(=O)NCCCc3ccccc3)n2)cc1C,nt,i,nt,nt,nt,i
CCCNC(=O)c1cc(C2CCCCN2C(=O)c2ccc(OC)cc2)on1 (stereo not drawn),i,i,i,nt,?,i
O=C(c1ccccc1F)N1CCCC(N2CCN(Cc3ccc4c(c3)OCO4)CC2)C1 (stereo not drawn),i,?,i,nt,i,?
CSc1nc2nc3c(cc2c(=O)n1-c1cccc(C)c1)COC(C)(C)C3,i,?,i,20.6µM,i,?
CCCC[C@H]1COCCS(=O)(=O)N1Cc1cccc(F)c1,i,?,i,i,i,12.6µM!
COc1ccc(N2CCN(C(=O)CSc3nnc(-c4cccnc4)n3-c3ccc(F)cc3)CC2)cc1,i,?,i,?,i,21µM
Cc1cc(Cl)ccc1NNC(=O)CCc1ccccc1,?,i,i,i,?,i
CC1(C)CC(=O)c2cc(C(=O)Nc3ccc(Cl)cc3)c(=O)[nH]c2C1,nt,i,nt,nt,nt,i
COc1cccc(CN2C(=O)c3ccccc3S2(=O)=O)c1,i,i,i,i,i,i
OC[C@H]1OC([S-])[C@H](O)[C@@H](O)[C@@H]1O.[Au+] (stereo partly drawn),nt,24µM,nt,nt,nt,i
CCOC(=O)C1(CCOC)CCN(Cc2ccc(COC)o2)CC1,i,i,i,i,i,i
Cc1nc2nc(SCC(=O)NCCc3ccc(Cl)cc3)nn2c(C)c1Cc1c(F)cccc1Cl,nt,i,nt,nt,nt,i
CCOc1cc(C(=O)Nc2ccccc2F)cc(Br)c1OCC,i,20.6µM,i,?,i,?
CCCSc1nc(N)c2c3c(sc2n1)CN(C)CC3,i,i,i,?,i,23µM
SMILES,HT1080-NT tox,TDP1 cell CPT,IL1B secr inh,ELG1 DNA repair,HT1080 IDH1KD tx,DT40 TDP1 no CPT
Cc1ccc(N2CCN(C(=O)c3ccccc3Br)CC2)c(C)c1,i,?,i,i,i,25.9µM
COCCOCCn1c(/C=C/c2ccccc2)nc2ccccc21,?,?,i,?,?,?
CCCCOc1ccc(S(=O)(=O)NC(=O)C2(C)CCN2C(=O)c2c(C)noc2C)cc1 (stereo not drawn),i,i,i,nt,i,i
CC1(c2ccccc2)NC(=O)N(CC(=O)NCc2cccc(Cl)c2)C1=O (stereo not drawn),i,i,i,i,i,?
Cc1ccc(C(=O)Nc2ccc(S(=O)(=O)N(Cc3ccccc3)c3ccccc3)cc2)cc1,nt,16.4µM,nt,nt,nt,23.1µM
O=S(=O)(CCNCc1ccccc1)NC1CCCCC1,i,?,i,nt,i,i
CCOC(=O)N1CCN(S(=O)(=O)N2CCCC(C(=O)NCCCN3CCCCC3CC)C2)CC1 (stereo not drawn),i,i,i,i,i,i
COCCN(C(=S)Nc1ccccc1OC)C(C)c1cccs1 (stereo not drawn),i,23µM,i,i,i,29µM
CC(C)(C)c1cc(C(=O)Nc2ccc(F)cc2)n(Cc2ccc(F)cc2)n1,?,?,?,?,?,21µM
COc1ccc(C2(SCC(N)C(=O)O)c3ccccc3-c3ccccc32)cc1 (stereo not drawn),?,i,i,nt,i,i
Cc1c(C(=O)NCCCc2ccncc2)cnn1-c1nccc(-c2ccccc2F)n1,nt,i[9.04 µM],nt,nt,nt,18.4µM
COc1ccc(C2=CC(=O)C[C@H](c3ccc(F)cc3)C2)cc1F,i,20.6µM,i,?,i,?
COc1ccc(-c2cn(-c3ccc(Cl)cc3)c3[n+]2CCCCC3)cc1,i,2.31µM,?,11.6µM,i,2.59µM
CCOC(=O)C1(CCOc2ccccc2)CCN(Cc2cnc(C)s2)CC1,i,?,i,i,i,20.6µM
Cc1cc(/C=C(\C#N)C(=O)N2CCOCC2)c(C)n1C1CCCC1,i,?,i,?,i,12µM
O=[N+]([O-])c1cccc(S(=O)(=O)c2ccc(N3CCCCC3)c([N+](=O)[O-])c2)c1,i,?,i,?,i,26µM
COCCCC1CCN(C(=O)c2cc(COc3cc(C)ccc3C)on2)CC1,i,?,i,?,i,?
O=C(CNC(c1ccccc1)c1ccccc1)Nc1c(F)cccc1F,i,?,i,i,i,16µM
NC(=O)[C@@H]1C[C@]2(NC(=O)NC2=O)c2cc(F)ccc2O1,nt,i,nt,nt,nt,i
Cc1ccc(-c2nnn(CC(=O)N(CC(=O)NC3CCCCC3)c3ccc(F)c(Cl)c3)n2)o1,?,13µM,i,?,18µM,21µM
CCc1c(C)nc(SCc2nc(-c3ccccc3)no2)[nH]c1=O,nt,i,nt,nt,nt,?

# Assay outcomes (PubChem)
